# Screen size: about 3,000 compounds; about 1,800 (60%) were called active. The set was probably picked from earlier hits. Not all results are given here. A number with no mark means an inactive call.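 How the source made its calls: active means activation at or above a set limit, or at least 3 SD above the negative control mean; inactive means the rest.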
# Target: Nuclear receptor subfamily 1 group D member 1 (Homo sapiens) (UniProt P20393)
# Assay: modulators of Rev-erb alpha DNA binding, confirmation, biochemical, FITC-DNA, fluorescence polarization, single point (AID 1259319);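 further: 0% = 35 nM protein with DMSO and 100% = 750 nM protein high control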
# Settings: 90 min, at 25 µM, hits give high values
# Nuclear receptor subfamily 1 group D member 1 (Homo sapiens), sequence (P20393 whole entry, looked up): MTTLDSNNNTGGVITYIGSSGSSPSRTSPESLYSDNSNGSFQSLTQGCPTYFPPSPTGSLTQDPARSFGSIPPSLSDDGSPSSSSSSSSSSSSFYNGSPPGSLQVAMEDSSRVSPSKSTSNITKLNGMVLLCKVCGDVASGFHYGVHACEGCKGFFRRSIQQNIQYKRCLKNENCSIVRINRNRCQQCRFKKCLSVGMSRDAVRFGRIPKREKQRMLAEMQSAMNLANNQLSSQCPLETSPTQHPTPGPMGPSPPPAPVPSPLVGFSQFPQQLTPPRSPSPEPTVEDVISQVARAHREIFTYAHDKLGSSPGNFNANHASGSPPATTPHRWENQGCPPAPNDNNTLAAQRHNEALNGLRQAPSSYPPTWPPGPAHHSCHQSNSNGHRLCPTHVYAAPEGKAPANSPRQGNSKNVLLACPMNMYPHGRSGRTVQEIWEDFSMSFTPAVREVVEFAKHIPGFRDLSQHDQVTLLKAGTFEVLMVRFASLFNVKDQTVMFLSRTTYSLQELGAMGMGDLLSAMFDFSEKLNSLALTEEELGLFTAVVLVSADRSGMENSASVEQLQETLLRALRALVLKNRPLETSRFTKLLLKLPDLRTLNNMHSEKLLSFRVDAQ
row,Structure (SMILES),activation
1,COc1ccc(S(=O)(=O)N2CCN(c3ncnc4c(-c5ccccc5)nsc34)CC2)cc1,8.1%
2,COc1cc(OC)cc(-c2nc(=S)n3ccsc3n2)c1,2.77%
3,Fc1c(F)c(C(F)(F)F)c(F)c(F)c1N1CCN(c2ccc3nnc(C(F)(F)F)n3n2)CC1,40% (active)
4,COc1ccc(/C=C2\SC(=S)N(CCCC(=O)NC3CCCC3)C2=O)cc1OC,31.3% (active)
5,Cc1ccc(-c2nc3c(C)cc(Br)cn3c2Cc2ccccc2)cc1,14.9% (active)
6,COC(=O)c1cccc(Cn2ccc3ccc(-c4ccc5ccn(C(=O)C6CCCCC6)c5c4)cc32)c1,43.5% (active)
7,COc1ccc(-c2nnc3ccc(SCc4ccccc4)nn23)cc1,14.9% (active)
8,Cc1cc(C)c2c(-c3ccc(F)cc3)c(C#N)c(=O)n(C)c2n1,24.5% (active)
9,Cc1cccc(N(CC(=O)Nc2ccc(-c3nc4ccc(C)cc4s3)cc2)S(C)(=O)=O)c1,22.1% (active)
10,O=C(COC(=O)c1cccc(Br)c1)Nc1cccc2c1C(=O)c1ccccc1C2=O,18.5% (active)
11,COc1ccc2[nH]c(C(=O)Nc3ccccc3Cl)cc2c1,30.5% (active)
12,O=C(COc1ncnc2c(Cl)cc(Cl)cc12)N1CCN(S(=O)(=O)c2ccccc2)CC1,14.4%
13,Cc1sc2ncnc(N3CCC(C(=O)Nc4nc5ccc(Cl)cc5s4)CC3)c2c1C,51% (active)
14,C=C(C)C1CC=C(C)/C(=N\NC(=O)CNc2ccccc2OC)C1 (configuration not stated),6.76%
15,Oc1ccc2ccc3cccc[n+]3c2c1,41.7% (active)
16,O=C(CCn1c(=S)[nH]c2cc3c(cc2c1=O)OCO3)NCc1ccc(Cl)cc1,9.29%
17,Cc1nc2nc(SCC(=O)Nc3cccc(F)c3)[nH]c2cc1Br,20% (active)
18,COc1ccc(-c2csc(NC(=O)c3ccc(N4C(=O)CCC4=O)cc3)n2)cc1OC,16.5%
19,COc1ccc(CC(=O)Nc2ccc(-c3nnc(-c4ccc(C)cc4)o3)cc2)cc1,-0.593%
20,c1ccc2c(-c3nn4nnnc4c4ccccc34)cccc2c1,29.3% (active)
21,COc1ccc(-c2csc3ncnc(N4CCN(S(=O)(=O)c5ccccc5C#N)CC4)c23)cc1,14.6%
22,Cc1ccc(NS(=O)(=O)c2cc3c(cc2Br)NC(=O)CO3)cc1C,5.15%
23,O=C1CCCC2=C1C(c1ccccc1)n1c(s/c(=C/c3cccc(F)c3)c1=O)=N2 (configuration not stated),30% (active)
24,CC1(C)Cc2nc3sc4c(SCC(=O)NC(c5ccccc5)c5ccccc5)ncnc4c3cc2CO1,138% (active)
25,COC(=O)c1sc(NC(=O)c2ccc(OC)cc2OC)nc1C,24.1% (active)
26,COc1ccc(-c2c(C)cc3oc(=O)cc(-c4ccccc4)c3c2C)cc1C=O,8.9%

row,Structure (SMILES),activation
1,COCc1cc(C)nc(SCC(=O)Nc2cccc(C)c2)c1C#N,-4.78%
2,COc1ccc2sc(-c3ccc(S(C)(=O)=O)cc3)c(-c3ccc(C(N)=O)cc3)c2c1,5.94%
3,CCc1ccccc1NC(=O)c1cc(-c2ccc3c(c2)OCO3)on1,10.4%
4,COc1cc(OC)cc(-c2c(C#Cc3ccsc3)c3cc(-c4ccc(SC)cc4)ccc3n2C)c1,32.1% (active)
5,COc1ccc(-c2nn(C)c(=O)c3ccccc23)cc1NC(=O)COc1ccccc1,33.9% (active)
6,Cc1nc2cc(NC(=O)CSc3nc4c(C)cccc4cc3C#N)ccc2s1,85.3% (active)
7,CCOc1ccc(-c2nnc3ccc(SC)nn23)cc1,26% (active)
8,O=C1Cc2ccccc2Sc2ccc(Cl)cc21,23.2% (active)
9,Cc1nc2nc(SCC(=O)c3ccccc3)[nH]c2cc1Br,45% (active)
10,CN(C)S(=O)(=O)c1ccc(N2CCCC2)c(C(=O)Nc2ccc(Br)cc2F)c1,10.4%
11,CCOC(=O)c1ccc(NC(=S)Nc2cc(C)cc(C)n2)cc1,4.33%
12,COc1ccc(Cc2nnc(NC(=O)c3ccc(OC)cc3OC)s2)cc1,9.03%
13,COc1ccc(CCNC(=O)CSc2nc(-c3ccc(OC)c(OC)c3)ccc2C#N)cc1,37% (active)
14,NC(N)=Nc1nc2ccc(Br)cc2c(=O)[nH]1,21.2% (active)
15,Cc1cc(=O)oc(C)c1C(=O)N1CCCCC1,-0.804%
16,Cc1cc(Br)ccc1NC(=O)c1sc2ncn(CC(=O)N3CCN(c4ccccn4)CC3)c(=O)c2c1C,37.6% (active)
17,COc1ccc(-c2nnc(SCC(=O)c3ccc4c(c3)OCCO4)o2)cc1,28.7% (active)
18,Cn1c(=NC(=O)c2ccc3c(c2)OCCO3)sc2cc(S(C)(=O)=O)ccc21,12.7%
19,O=c1cc(N2CCCCC2)c(-c2ccccc2)nn1Cc1cccc(F)c1,8.56%
20,Cc1cc(NC(=O)CSc2nc(C(C)C)nc3sc4c(c23)CCC(C)C4)no1 (configuration not stated),30.8% (active)
21,COC(=O)Cn1c(=NC(=O)c2cc(OC)c(OC)c(OC)c2)sc2cc(OC)ccc21,14.3%
22,CCCc1nc(SCC(=O)Nc2ccc(S(=O)(=O)N(C)C)cc2)c2ccccc2n1,18.2% (active)
23,COC(=O)c1c(NC(C)=O)sc(C(=O)Nc2ccccc2OC)c1C,9.45%
24,CC(=O)c1ccc(S(=O)(=O)N2CCN(c3nc4c(C)c(C)ccc4cc3C#N)CC2)cc1,181% (active)
25,Cc1cc2cc3c(cc2nc1SCC(=O)Nc1c(C)cccc1C)CCC3,16.2%
26,CN1C(=O)c2ccc(C(=O)Nc3ccc(Br)cn3)cc2C1=O,30.1% (active)

# — PubChem BioAssay AID1259319 (Sanford-Burnham Center for Chemical Genomics, 2017)
